Reference: PubChem BioAssay (NCI)
About 83,000 compounds went through this panel and 20% of them were active in at least one assay; those are over-represented in the sample as a whole.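 Results are percent growth after 48 hours of single-concentration exposure. 100 means growth as in untreated cells, lower positive values show inhibition; negative values down to -100 show cell death.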 Activity calls are given as the source filed them. How the source made its calls: active means growth percent below 10; inactive means the rest.

What was measured:
Experiment in all cases: NCI-60 one-dose screen, 48 h (100 = growth as untreated, 0 = no growth, -100 = all killed)
Conditions in all cases: 10 µM unless noted
[1] = test system: DU-145 prostate
[2] = test system: K-562 leukemia
[3] = test system: MALME-3M melanoma
[4] = test system: MDA-MB-231 breast
[5] = test system: RXF 393 renal
[6] = test system: SF-268 CNS
[7] = test system: SF-295 CNS
[8] = test system: SF-539 CNS
[9] = test system: UACC-257 melanoma
[10] = test system: M14 melanoma

Measured: growth

COC(=O)c1cc(C(=O)C(C)(C)C)n2c3ccccc3c3ccccc3c12
inactive: [1] 97.4% | [2] 77.1% | [3] 109% | [4] 79.4% | [5] 91.3% | [6] 103% | [7] 93.5% | [8] 96.7% | [9] 117% | [10] 96.7%

Cc1ccc(C2CC(c3ccc(NC(=O)Nc4ccccc4)cc3)=NN2c2ccc(S(N)(=O)=O)cc2)cc1 (stereo not given)
active: [1] -76.2% | [2] 6.16% | [3] -96.5% | [4] -90.8% | [5] -91.3% | [6] -74.5% | [7] -71.2% | [8] -99.3% | [9] -71.6% | [10] -73.2%

O=C(c1ccc(O)cc1)C1[C@H](c2ccccc2Br)[C@@H](c2ccccc2)NC12C(=O)Nc1ccccc12 (stereo not given in full)
inactive: [1] 63.1% | [2] 29.4% | [3] 71.6% | [4] 41% | [5] 20.8% | [6] 49.1% | [7] 27.9% | [8] 55% | [9] 45.8% | [10] 58.6%

COc1cc(C2CC(c3ccc(C(F)(F)F)cc3)=Nc3c(N)nc(N)nc3N2)ccc1Oc1nc(Nc2ccc(F)cc2)nc(N(C)C)n1 (stereo not given)
inactive: [1] 59.9% | [3] 65.3% | [4] 29.5% | [6] 53.3% | [7] 36.6% | [8] 51.4% | [9] 50.3% | [10] 28.2%
active: [2] 7.52% | [5] 3.99%

CN(C)CCCNC(=S)Nc1ccc(/C=C/c2ccc(Cl)cc2)cc1
active: [1] -61.8% | [2] 4.54% | [3] -95% | [4] -100% | [5] -25.8% | [6] 0.261% | [7] -51.7% | [8] -68.6% | [9] -79.9% | [10] -63.5%

C=CCSc1nnc(-c2ccc(-c3nc4ccccc4[nH]3)cc2)o1
inactive: [1] 77.1% | [2] 46% | [3] 77.4% | [4] 92.2% | [5] 71.3% | [6] 87.4% | [7] 76.2% | [8] 82.2% | [9] 88.2% | [10] 73.5%

O=C(Nc1nc2ccc([N+](=O)[O-])cc2s1)Nc1ccccc1F
active: [2] 7.7% | [3] -2.16% | [4] 4.62% | [5] 5.7% | [7] 3% | [8] -8.34% | [9] -4.98%
inactive: [1] 25.8% | [6] 29.5% | [10] 16.5%

CC(Nc1ncnc2ccc(-c3ccc4oc(N)nc4c3)cc12)c1ccccc1 (stereo not given)
active: [2] 7.11% | [3] -26.5% | [4] -38% | [5] -77.9% | [7] -17.4% | [8] -89.4%
inactive: [1] 14% | [6] 35.6% | [9] 73.4% | [10] 23.7%

COc1ccccc1NC(=O)N/N=C/c1c[nH]c2ccccc12
inactive: [1] 17.6% | [2] 15.4% | [3] 54.6% | [4] 52.3% | [6] 30.9% | [9] 54.6% | [10] 14.8%
active: [5] -38.7% | [7] -14.5% | [8] -11.4%

Nc1cc(-c2c[nH]c3ccc(F)cc23)nc2cc(-c3c[nH]c4ccccc34)nn12
active: [2] 5.2% | [3] -28% | [4] -65.5% | [7] -66% | [8] -74.8% | [9] -63.3% | [10] -23.1%
inactive: [1] 26.9% | [5] 36.5% | [6] 35.4%

Clc1ccc(CNc2nc(SCCN3CCOCC3)nc3c2cnn3CC(Cl)c2ccc(Br)cc2)cc1 (stereo not given)
inactive: [1] 57.1% | [4] 44.1% | [5] 51.1% | [6] 49.3% | [7] 14.3% | [8] 27.4% | [9] 33.2% | [10] 37.2%
active: [2] 7.71% | [3] 1.86%

CCCSc1nnc(-c2sc3nc4ccccc4n3c2C)o1
inactive: [1] 103% | [2] 97.4% | [3] 116% | [4] 108% | [5] 87.3% | [6] 115% | [7] 105% | [8] 108% | [9] 102% | [10] 106%

CC(C)(C)C(=O)C1CC(C#N)=C2C=Cc3c(ccc4ccccc34)N21 (stereo not given)
inactive: [1] 102% | [2] 85.4% | [3] 102% | [4] 80.7% | [5] 91.8% | [6] 83.1% | [7] 83.4% | [8] 67.4% | [9] 84.7% | [10] 105%

COC(=O)c1c(C(=O)OC)c2ccc3c4ccccc4ccc3n2c1C(=O)C(C)Br (stereo not given)
active: [2] 4.34%
inactive: [1] 71.7% | [3] 37.9% | [4] 33.1% | [5] 32.8% | [6] 69.3% | [7] 78% | [8] 17.2% | [9] 57% | [10] 46.5%

COc1c(B(O)O)cccc1-c1nc2ccc3cn[nH]c3c2c2c1CCCC2
inactive: [1] 69.1% | [2] 74.7% | [3] 87% | [4] 25.3% | [6] 50.3% | [7] 70% | [9] 83.9% | [10] 88.4%
active: [5] -30.3% | [8] 9.76%

CC(C)(C)C(=O)c1c2c(c3ccc4c5ccccc5ccc4n13)C(=O)c1ccccc1C2=O
inactive: [1] 95.6% | [2] 103% | [4] 85.7% | [5] 105% | [6] 101% | [7] 99.6% | [8] 87.2% | [9] 105% | [10] 71.3%
active: [3] 9.73%

CS(=O)(=O)Nc1cccc(-n2cnc3cc(-c4ccc(O)cc4)ccc32)c1
inactive: [1] 29.2% | [2] 18% | [3] 27.3% | [4] 49.3% | [6] 50.3% | [7] 32% | [9] 70.5% | [10] 26.2%
active: [5] -14.2% | [8] 0.311%

Nc1nnc(-c2cncc(Br)c2)c(-c2c[nH]c3ccc(Br)cc23)n1
inactive: [1] 85.9% | [2] 19.1% | [3] 74.1% | [4] 48.7% | [5] 55.6% | [6] 77.1% | [7] 74.5% | [8] 52.3% | [9] 73.9% | [10] 44.5%

CN1CCN(CCS(=O)(=O)Nc2cc(-c3ccc4ncnc(Nc5ccc(F)c(Cl)c5)c4c3)cnc2Cl)CC1
inactive: [1] 14.8% | [2] 20.2% | [6] 40.8% | [9] 18.2% | [10] 20.9%
active: [3] -90.5% | [4] -41.3% | [5] -1.07% | [7] 7.8% | [8] -8.6%

Oc1ccc(Cl)c(Nc2ncnc3c2cnn3CC(Cl)c2ccc(Br)cc2)c1 (stereo not given)
inactive: [1] 50.8% | [3] 57.4% | [4] 26.4% | [6] 26.7% | [7] 60.3% | [8] 29.1% | [9] 80.1% | [10] 65.4%
active: [2] 1.88% | [5] -8.51%

COc1ccc2[nH]cc(-c3cc(N)n4nc(-c5c[nH]c6ccccc56)cc4n3)c2c1
active: [2] 3.51% | [3] -93.4% | [4] -69.9% | [5] -72.2% | [7] -75.9% | [8] -95.2% | [9] -92.3% | [10] -58.6%
inactive: [1] 42.6% | [6] 80.4%

COc1ccc2c(c1)C(Sc1ccc(F)cc1)c1c(nc(N)c(C#N)c1N)O2 (stereo not given)
inactive: [1] 99.5% | [2] 63.5% | [3] 88.3% | [4] 80.1% | [5] 69.2% | [6] 85% | [7] 92.8% | [8] 90.5% | [9] 104% | [10] 84.9%

Cc1ccc(N=Nc2c(N)nn3c(-c4cc5cc(Br)ccc5oc4=O)ccnc23)cc1
active: [4] -11.1% | [5] -3.16% | [8] -46.5%
inactive: [1] 52.8% | [2] 64.4% | [3] 82% | [6] 16% | [7] 49% | [9] 121% | [10] 65.1%

Cc1ccc(-c2cc(-c3ccccc3)[nH]c(=O)c2C#N)cc1
inactive: [1] 97.3% | [2] 74.4% | [3] 106% | [4] 83.8% | [5] 101% | [6] 92.9% | [7] 90.4% | [8] 81.9% | [9] 101% | [10] 111%

O=c1ccc(Cn2c(C(F)(F)F)cc3c(Cl)ncnc32)c[nH]1
inactive: [1] 86.3% | [3] 91.4% | [4] 52.6% | [5] 86.5% | [7] 97.6% | [8] 87.4% | [9] 24%
active: [2] 3.37% | [6] -22.9% | [10] -51.5%

COc1ccc2[nH]c(=O)cc(-n3ncc(C(=O)/C=C/c4cc(OC)c(OC)c(OC)c4)c3C)c2c1
inactive: [7] 11.3%
active: [1] -2.23% | [2] 1.01% | [3] -25.7% | [4] 1.48% | [5] -74.8% | [6] 8.19% | [8] -59.8% | [9] -6.58% | [10] -48.3%
